Results taken from PubChem BioAssay AID504651 (National Center for Advancing Translational Sciences (NCATS), 2011).
In all, about 360,000 compounds went through this assay and about 130 (0.036%) were called active. No stated cut-off is given here; in the data, active means potentiation above about 30%; inactive means the rest. The sample as a whole holds a higher share of actives than the screen did.

What follows are molecules tested against D(1A) dopamine receptor (Homo sapiens) (UniProt P21728) (assay: Potentiators of Human D1 Dopamine Receptor: qHTS). Details: HEK293 TREx D1 cells, calcium flux, dopamine EC20 potentiation; at 10 µM; stronger effect = higher value.
Further: 0% is about no effect.

Sequence of D(1A) dopamine receptor (Homo sapiens) (P21728 whole entry, looked up): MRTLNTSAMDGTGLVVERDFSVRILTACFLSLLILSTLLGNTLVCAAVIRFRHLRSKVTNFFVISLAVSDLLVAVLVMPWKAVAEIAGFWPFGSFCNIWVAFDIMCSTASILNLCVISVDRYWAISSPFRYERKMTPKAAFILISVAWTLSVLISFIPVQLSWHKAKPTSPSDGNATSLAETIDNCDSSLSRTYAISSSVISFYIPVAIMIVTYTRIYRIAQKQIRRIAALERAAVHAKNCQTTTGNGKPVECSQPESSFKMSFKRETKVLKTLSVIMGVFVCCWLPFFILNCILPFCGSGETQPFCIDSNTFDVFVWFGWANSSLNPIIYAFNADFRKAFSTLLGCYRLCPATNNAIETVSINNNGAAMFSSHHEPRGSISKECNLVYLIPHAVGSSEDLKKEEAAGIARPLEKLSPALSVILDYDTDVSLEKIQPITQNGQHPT

potentiation, inactive:
CN1CCOc2cc(S(=O)(=O)N3CCN(S(=O)(=O)c4c(F)cccc4F)CC3)cnc21 -1.8%
O=C(Nc1ccc(C(=O)OCc2cc(=O)n3nc(C4CC4)sc3n2)cc1)c1ccc(F)cc1 -0.15%
Cc1cccc2nc(-c3ccc(Cl)s3)c(Nc3ccc4c(c3)OCCO4)n12 1.7%
CCN(CC)S(=O)(=O)c1ccc2c(c1)nc(CN(C)C(=O)Nc1ccc(Cl)cc1)n2C 0.4%
Cc1csc2nc(COC(=O)c3ccccc3NC(=O)c3ccccc3Cl)cc(=O)n12 1.1%
CCCCC(CC)CNC(=O)C1CCN(S(=O)(=O)c2cccc3nsnc23)CC1 (stereo not drawn) 3.8%
CCS(=O)(=O)c1nc(S(=O)(=O)c2ccc(C)cc2)c(NCc2ccc(Cl)cc2)s1 -2.95%
CCOC(=O)c1c(NC(=O)/C=C/c2ccc(OC)cc2)sc2c1CCC(C)C2 (stereo not drawn) 0.15%
N#CN1CCC(NS(=O)(=O)c2cccc(F)c2)C1 (stereo not drawn) -6.75%
CCOc1ccc(OCC)c(NC(=O)c2c(C)nn(-c3ccccc3)c2-n2cccc2)c1 -0.5%
CCN(CCCNC(=O)Cn1ncc2c3ccccc3n(C)c2c1=O)Cc1ccccc1 -1.8%
CCOc1ccc(C2CC(=O)c3c([nH]c(C(=O)OCc4ccccc4)c3C)C2)cc1 (stereo not drawn) -3.65%
O=C1Cc2cc(S(=O)(=O)Nc3ccc(OC(F)(F)F)cc3)cc3c2N1CCC3 1.65%
Cc1ccc(NC(=O)C2CCN(S(=O)(=O)c3cc(-c4noc(C)n4)ccc3C)CC2)c(C)c1 -4.05%
O=C(c1cnn(-c2ccc(F)cc2)c1-n1cccc1)N1CCN(c2ccc(F)cc2)CC1 -1.95%
CCc1ccc(N2C(=O)CN(S(=O)(=O)CC)CC2(C)C(=O)NC2CCCCC2)cc1 (stereo not drawn) -0.1%
CC(C)CNc1ncnc2c1nnn2C 2.3%
O=C(CSc1n[nH]c(-c2ccccc2)n1)N1CCCCC1 2.7%
Cc1ccc(Cn2ncc3c4sc(C)cc4n(C)c3c2=O)c(C)c1 0.9%
CCC1=Nc2cc(C(=O)NCCCOC(C)C)ccc2Sc2ccc(C)cc21 3.75%
Cc1cc2c(cc1S(=O)(=O)CCC(=O)Nc1ccc(OC(F)(F)F)cc1)OCC(=O)N2 -3.35%
Cc1c(C(=O)Nc2cccc(Cl)c2)oc2ccc(S(=O)(=O)N3CCOCC3)cc12 -2.25%
CCc1ccc(NS(=O)(=O)c2ccc3[nH]cc(C(=O)NCCc4cccc(C)c4)c(=O)c3c2)cc1 2.6%
Cc1ccc(-n2ncc(C(=O)N(C)Cc3ccccc3)c2-n2cccc2)cc1 -0.5%
Cc1ccc(CN2COc3cc(C)c4c(oc(=O)c5ccccc54)c3C2)cc1 -0.2%
CCCCn1c(=O)c2oc3ccccc3c2n(CC(=O)Nc2ccccc2OC)c1=O 1.65%
Cc1cccc(C(=O)N2c3nc(-c4ccco4)nn3C3(CCCCC3)[C@@H]3CCCC[C@@H]32)c1 -0.1%
Cc1cc(F)ccc1NC1(c2ccccc2)C(=O)c2ccccc2C1=O -5.75%
Cc1ccccc1C(=O)Nc1nnc(S(=O)(=O)N(C)c2ccc(Cl)cc2)s1 -0.45%
COc1cccc(C(=O)Nc2ccc(-c3cc(C(F)(F)F)nn3-c3ccccc3)cc2)c1 -4.85%
CCOC(=O)c1c(C)n(S(=O)(=O)c2ccc(C)cc2C)c2ccc(NS(=O)(=O)c3ccc(C)cc3C)cc12 -1.05%
COc1ccc(CCNc2nc(-c3ccc(Cl)cc3)cc(C(F)(F)F)n2)cc1OC 0.65%
Cc1cc2c(s1)c1cnn(Cc3cc(F)c(Cl)cc3Cl)c(=O)c1n2C -0.95%
Cc1ccc(S(=O)(=O)N2CCC(C(=O)Nc3cc(C)ccc3C)CC2)cc1 -2.85%
Cc1ccc(CNC(=O)CCc2c(C)nc3c(c(C)nn3-c3ccccc3)c2C)cc1 -2.25%
COc1ccc(N2CCN(S(=O)(=O)CCNC(=O)C(c3ccccc3)c3ccccc3)CC2)cc1 -0.4%
COC(=O)c1c(NC(=O)C(C)Oc2ccc(Cl)c(C)c2)sc(C)c1C (stereo not drawn) 0.65%
COc1cccc(-c2nnc(SCC(=O)N3CCC(C)CC3)o2)c1 -1.7%
Cc1ccccc1CNC(=O)CCc1cn(Cc2ccccc2C)c2ccccc12 -5.7%
Cc1ccc(C)c(Cn2c(C(=O)O)c(CNCc3cccs3)c3ccccc32)c1 19.9%
COc1ccc(Cc2nc3ccc(C(=O)NCc4ccccc4C)cc3o2)cc1 -2.05%
O=C(Cc1ccc(Cl)cc1)NCC(c1cccs1)S(=O)(=O)c1ccc(Cl)cc1 (stereo not drawn) -0.5%
CC(=O)c1ccc(NC(=O)CSc2nc(-c3ccccc3F)nc3c2c(=O)n(C)c(=O)n3C)cc1 -0.45%
CCSc1nnc(NC(=O)c2cc(=O)c3cc(C)c(C)cc3o2)s1 0.15%
COC(=O)c1ccccc1NC(=O)c1ccc(C#N)cc1 3.5%
O=C(Cn1c(=O)n(Cc2cccs2)c(=O)c2cccnc21)Nc1ccc(F)cc1 -2.6%
COc1ccc(-c2cccc(NS(=O)(=O)c3cc(C)c(OC)c(C)c3C)c2)nn1 -2.1%
Cc1ccc(SCC(=O)Nc2ccc3oc(-c4ccccc4C)nc3c2)cc1 -0.2%
